This is one part of a sample in which hits are shown more often than they occur.
FECH block: human FECH heme synthesis enzyme inhibition; hit rate 3.3% among 20,000; P22830; calls only at 10 µM (by protocol); purified FECH, Ni-mesoporphyrin absorbance 550 nm;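 active = enzyme reaction rate more than 3 SD below the solvent-only control wells on the same plate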;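 note: lower slope than DMSO wells means FECH inhibition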
Target sequence (P22830 whole entry, looked up): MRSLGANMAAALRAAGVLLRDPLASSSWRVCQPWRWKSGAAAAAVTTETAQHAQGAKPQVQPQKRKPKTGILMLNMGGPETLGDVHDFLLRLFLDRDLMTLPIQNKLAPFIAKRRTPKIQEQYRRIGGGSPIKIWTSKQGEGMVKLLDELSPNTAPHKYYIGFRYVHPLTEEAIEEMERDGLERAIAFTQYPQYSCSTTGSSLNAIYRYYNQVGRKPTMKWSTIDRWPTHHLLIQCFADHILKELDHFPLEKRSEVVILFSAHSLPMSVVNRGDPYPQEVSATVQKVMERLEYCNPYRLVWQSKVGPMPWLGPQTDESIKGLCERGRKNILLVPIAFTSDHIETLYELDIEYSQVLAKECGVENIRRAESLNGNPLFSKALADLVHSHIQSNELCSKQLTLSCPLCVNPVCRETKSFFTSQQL
Numbers without * were called inactive; i = inactive; + = active, no number.

SMILES	FECH block
COc1ccc(Cl)cc1S(=O)(=O)N1CCN(Cc2nc3cccnc3n2-c2ccccc2)CC1	i
Fc1ccc(-c2cncnc2)c(Cl)c1	i
CCc1nc2nc(C)c(NC(=O)Nc3cccc(C(F)(F)F)c3)c(=O)n2[nH]1	i
CCC(=O)Nc1nc2n(n1)C(c1c(F)cccc1Cl)C=C(c1ccc(C)cc1)N2 (stereo not drawn)	i
Cc1cccc(C(C(=O)NCc2nnc3n2CCC3)N(C)C)c1 (stereo not drawn)	i
O=C(CN1c2ccc(F)cc2-c2ccccc2S1(=O)=O)NCCCN1CCOCC1	i
COCCNC(=O)C1(C)Cn2c(cc3ccsc32)C(=O)N1c1ccc(Cl)cc1 (stereo not drawn)	i
CCOC(=O)c1cc2ccsc2n1CC(=O)NCc1ccccc1	i
Cc1cc(C(=O)NCC2CCN(Cc3cc(C(C)C)no3)C2)n[nH]1 (stereo not drawn)	i
Cc1ccc(N2C(=O)CCS2(=O)=O)cc1S(=O)(=O)N1CCN(c2ccccc2F)CC1	+
Cc1cc(Cl)cc2c(=O)n(CC3(CO)CCC3)cnc12	+
Oc1ccc(-c2ncc(F)c(N3CCCC3)n2)cc1	i
O=S(=O)(c1cccs1)N1CCN(Cc2nc3cccnc3n2-c2ccccc2)CC1	i
CCOc1ccc(-c2nccn2Cc2ccc3c(c2)OCO3)cn1	i
CCCc1cc(Sc2ccc(NC(=O)Nc3ccc(Cl)cc3)cc2)n2ncnc2n1	i
CCc1c(C)nc2ncnn2c1Sc1ccc(NC(=O)c2ccccc2)cc1	i
CCn1nc(C(=O)O)c2c1CCN(C(=O)C(c1cccnc1)N1CCCC1)C2 (stereo not drawn)	i
CNC(=O)c1ccc(Cn2c(=O)c3cc(OC)c(OC)cc3n(CC(=O)NCCCOC)c2=O)cc1	+
Cc1ccc(-n2c(CN3CCN(S(=O)(=O)c4cc(F)cc(F)c4)CC3)nc3cccnc32)cc1	+
Cc1ccc(-c2nc3cccnc3n2CCNS(C)(=O)=O)cc1	i
Cc1nc2c(c(NCCc3csc(-c4cccnc4)n3)n1)CCNC2	i
CC[C@@]12C[C@H]3C[C@@](O)(C1)C[C@](C(=O)NCc1nc4ccccc4[nH]1)(C3)C2	i
Cc1nccn1CC1(CNC(=O)CCn2c(C)cc3ccccc32)CC1	i
COC(=O)c1cccc(NS(=O)(=O)c2cc(N3C(=O)CCS3(=O)=O)ccc2OC)c1	i
CN1CCN(C(=O)C2CCC(O)CC2)CC1C(=O)O (stereo not drawn)	i
SMILES	FECH block
Cc1cccc(NCc2cc(=O)n3[nH]c(NCc4ccccc4)nc3n2)c1C	i
CCCc1cc(=O)n2[nH]c(CNc3cccc(C(F)(F)F)c3)nc2n1	+
CCc1c(C)nc2ncnn2c1Sc1ccc(NC(=O)Nc2ccccc2C)cc1	i
COc1ccc(OC)c(S(=O)(=O)NCCn2c(-c3ccc(C)cc3)nc3cccnc32)c1	i
CN1CCN(C(=O)C(=O)NCc2n[nH]c(=O)c3ccccc23)CC1	i
NS(=O)(=O)c1ccc(NC(=O)c2ccc(-c3nc(-c4ccccc4)no3)cc2)cc1	i
O=C1CCS(=O)(=O)N1c1ccc(S(=O)(=O)NCCc2ccc(F)cc2)cc1	i
Cc1ccc(C)c(OCc2cc(C(=O)NCc3nnc4n3CCC4)no2)c1	+
COc1ccccc1CNC(=O)c1nc[nH]c1C(=O)NCc1ccccc1	+
Cc1ccc(S(=O)(=O)NCc2nc3cccnc3n2CC(C)C)cc1C	+
COc1ccccc1-n1nc(CC(C)C)nc1CCc1cnn(C)c1	i
CCCc1cc(=O)n2[nH]c(CNc3ccc(C)cc3)nc2n1	+
Cc1ccc(NS(=O)(=O)c2cc(N3C(=O)CCS3(=O)=O)ccc2C)cc1	i
COc1cccc(CN2CC(=O)N(Cc3ccccc3F)c3ccccc3S2(=O)=O)c1	i
CCn1cc(CNc2ncnc3c2CCN(C(=O)c2cccnc2)C3)cn1	i
Cc1ccc(-c2nc3cccnc3n2CCNS(=O)(=O)c2ccc(C(C)C)cc2)cc1	i
Cc1nc2nc(C)c(NC(=O)Nc3cccc(Cl)c3)c(=O)n2[nH]1	i
O=c1cc(CNc2ccccc2F)nc2nc(NCc3ccc(F)cc3)[nH]n12	i
Cc1ccccc1-c1ncc(CNC2CCN(S(C)(=O)=O)CC2)s1	i
COc1ccc(NCc2nc3nc(C)c(Cc4ccc(Cl)cc4)c(=O)n3[nH]2)cc1	+
Cc1nc2nc[nH]n2c(=O)c1NC(=O)NCc1ccc(F)cc1	i
Cn1c(=O)n(Cc2ccccc2F)c(=O)c2cnc(-c3cccs3)nc21	i
O=C(CN1CCCCC1)NCC1CCN(Cc2ccccn2)CC1	i
CCc1ccccc1NC(=O)CN1CCN(Cc2ccc(F)cc2Cl)S1(=O)=O	i
COc1cc(OC)c(NC(=O)CN2CCN(Cc3ccccc3F)S2(=O)=O)cc1Cl	i
SMILES	FECH block
Cc1cc(Sc2ccccc2NC(=O)Nc2ccccc2)n2ncnc2n1	i
COc1ccc(OC)c(Nc2nc(NCc3ccccc3)nc3c2cnn3-c2ccccc2)c1	i
NS(=O)(=O)c1ccc(CCNC(=O)CCCN2C(=O)c3cccnc3Sc3ccccc32)cc1	i
O=C(NCCc1ccccc1)N1CCCCC1CCn1ccnc1 (stereo not drawn)	i
Cc1ccccc1NCc1cc(=O)n2[nH]c(NCc3ccccc3Cl)nc2n1	+
Cc1ccc(C2=CC(c3ccc(Cl)cc3)n3nc(NC(=O)C(C)C)nc3N2)cc1 (stereo not drawn)	i
CC(C)(O)C#Cc1cccc(C(=O)NCCC2COc3ccccc3O2)c1 (stereo not drawn)	i
CSc1nccc(-c2ccc(Cl)cc2Cl)n1	+
COC(C)c1ccc(-c2cc(C(=O)O)cc(S(=O)(=O)N3CCOCC3)c2)cc1 (stereo not drawn)	i
CCc1cccc(C)c1NC(=O)CN1CCCN(Cc2cccc(C)c2)S1(=O)=O	+
CCc1cc(N(C)Cc2n[nH]c3c2CCC3)nc(N2CCOCC2)n1	i
O=S(=O)(c1ccc(Cl)cc1)N1CCN(Cc2nc3cccnc3n2-c2ccccc2)CC1	i
CCCNC(=O)c1[nH]cnc1C(=O)NC1CCCC1	i
Cc1ccccc1-c1nc2nc(CNc3cccc(Cl)c3)cc(=O)n2[nH]1	i
Cc1nn(-c2cc(N3CCCC3)ncn2)c(C)c1CCC(=O)NC1CCCCCC1	i
CCCS(=O)(=O)NCCn1c(CCc2ccccc2)nc2cccnc21	i
O=c1cc(CN2CCCCCC2)nc2nc(NCc3ccc(Cl)cc3)[nH]n12	i
CCOc1ccccc1NC(=O)N1CCN(c2cc(-c3cccc(C)c3)ncn2)CC1	i
O=C(c1csc(S(=O)(=O)NCc2ccccc2)c1)N1CCCC1	i
Cn1nnc(-c2ccc(C(=O)Nc3cnc4n3CCCC4)cc2)n1	+
COc1ccc(NC(=O)CN2CCCN(Cc3ccccc3)S2(=O)=O)c(OC)c1	i
CCc1c(C)nc2ncnn2c1Sc1ccc(NC(=O)Nc2cccc(C(=O)OC)c2)cc1	i
O=S(=O)(NCCn1c(-c2ccccc2)nc2cccnc21)c1cccc(Cl)c1	i
COc1ccc(Cl)cc1Nc1ncnc2sc(C)c(S(=O)(=O)N3CCCCC3)c12	i
CCCN(c1nc2nc(C)cc(C)n2n1)S(=O)(=O)c1ccc(C)cc1	+
NS(=O)(=O)c1ccc(NC(=O)c2csnn2)cc1	i
CC(C)C(NC(=O)c1ccco1)C(=O)N1CCC(c2nc(-c3ccc(F)cc3)no2)CC1 (stereo not drawn)	i

From PubChem BioAssay
